Reference: PubChem BioAssay
Calls of active or inactive are those of the source.

Legend:
[1] = binders of probe aFSTL3 on microarray, primary screen, stem cell growth factor project, biochemical, small-molecule microarray, fluorescence 635/667 (AID 1064); details: higher = more signal;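 note: measures binding of the biotinylated anti-FSTL3 antibody to printed compounds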
[2] = binders from COS7 lysate, DM2A8 probe, primary screen, torsin A project, cell lysate, small-molecule microarray, fluorescence 635/667 (AID 1065); details: higher = more signal, COS7 lysate expressing mutant human TOR1A
[3] = binders of probe aFGF2 on microarray, primary screen, stem cell growth factor project, biochemical, small-molecule microarray, fluorescence 635/667 (AID 1067); details: higher = more signal;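 note: measures binding of biotinylated aFGF2 protein to printed compounds on slides; z-score merges feature fluorescence and signal-to-noise across triplicate slides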
[4] = binders of probe aFGF10 on microarray, primary screen, stem cell growth factor project, biochemical, small-molecule microarray, fluorescence 635/667 (AID 1071); details: higher = more signal;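 note: score merges 667 nm spot intensity and signal to noise from triplicate slides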
[5] = target: Neurogenic locus notch homolog protein 2 (Homo sapiens) (UniProt Q04721); assay: Notch2 binders on small-molecule microarrays, primary screen, biochemical, small-molecule microarray, 635 nm fluorescence, stem cell growth factors (AID 1073); details: Notch2 binding, higher = more signal
Chain of Neurogenic locus notch homolog protein 2 (Homo sapiens) (Q04721 whole entry, looked up, canonical isoform): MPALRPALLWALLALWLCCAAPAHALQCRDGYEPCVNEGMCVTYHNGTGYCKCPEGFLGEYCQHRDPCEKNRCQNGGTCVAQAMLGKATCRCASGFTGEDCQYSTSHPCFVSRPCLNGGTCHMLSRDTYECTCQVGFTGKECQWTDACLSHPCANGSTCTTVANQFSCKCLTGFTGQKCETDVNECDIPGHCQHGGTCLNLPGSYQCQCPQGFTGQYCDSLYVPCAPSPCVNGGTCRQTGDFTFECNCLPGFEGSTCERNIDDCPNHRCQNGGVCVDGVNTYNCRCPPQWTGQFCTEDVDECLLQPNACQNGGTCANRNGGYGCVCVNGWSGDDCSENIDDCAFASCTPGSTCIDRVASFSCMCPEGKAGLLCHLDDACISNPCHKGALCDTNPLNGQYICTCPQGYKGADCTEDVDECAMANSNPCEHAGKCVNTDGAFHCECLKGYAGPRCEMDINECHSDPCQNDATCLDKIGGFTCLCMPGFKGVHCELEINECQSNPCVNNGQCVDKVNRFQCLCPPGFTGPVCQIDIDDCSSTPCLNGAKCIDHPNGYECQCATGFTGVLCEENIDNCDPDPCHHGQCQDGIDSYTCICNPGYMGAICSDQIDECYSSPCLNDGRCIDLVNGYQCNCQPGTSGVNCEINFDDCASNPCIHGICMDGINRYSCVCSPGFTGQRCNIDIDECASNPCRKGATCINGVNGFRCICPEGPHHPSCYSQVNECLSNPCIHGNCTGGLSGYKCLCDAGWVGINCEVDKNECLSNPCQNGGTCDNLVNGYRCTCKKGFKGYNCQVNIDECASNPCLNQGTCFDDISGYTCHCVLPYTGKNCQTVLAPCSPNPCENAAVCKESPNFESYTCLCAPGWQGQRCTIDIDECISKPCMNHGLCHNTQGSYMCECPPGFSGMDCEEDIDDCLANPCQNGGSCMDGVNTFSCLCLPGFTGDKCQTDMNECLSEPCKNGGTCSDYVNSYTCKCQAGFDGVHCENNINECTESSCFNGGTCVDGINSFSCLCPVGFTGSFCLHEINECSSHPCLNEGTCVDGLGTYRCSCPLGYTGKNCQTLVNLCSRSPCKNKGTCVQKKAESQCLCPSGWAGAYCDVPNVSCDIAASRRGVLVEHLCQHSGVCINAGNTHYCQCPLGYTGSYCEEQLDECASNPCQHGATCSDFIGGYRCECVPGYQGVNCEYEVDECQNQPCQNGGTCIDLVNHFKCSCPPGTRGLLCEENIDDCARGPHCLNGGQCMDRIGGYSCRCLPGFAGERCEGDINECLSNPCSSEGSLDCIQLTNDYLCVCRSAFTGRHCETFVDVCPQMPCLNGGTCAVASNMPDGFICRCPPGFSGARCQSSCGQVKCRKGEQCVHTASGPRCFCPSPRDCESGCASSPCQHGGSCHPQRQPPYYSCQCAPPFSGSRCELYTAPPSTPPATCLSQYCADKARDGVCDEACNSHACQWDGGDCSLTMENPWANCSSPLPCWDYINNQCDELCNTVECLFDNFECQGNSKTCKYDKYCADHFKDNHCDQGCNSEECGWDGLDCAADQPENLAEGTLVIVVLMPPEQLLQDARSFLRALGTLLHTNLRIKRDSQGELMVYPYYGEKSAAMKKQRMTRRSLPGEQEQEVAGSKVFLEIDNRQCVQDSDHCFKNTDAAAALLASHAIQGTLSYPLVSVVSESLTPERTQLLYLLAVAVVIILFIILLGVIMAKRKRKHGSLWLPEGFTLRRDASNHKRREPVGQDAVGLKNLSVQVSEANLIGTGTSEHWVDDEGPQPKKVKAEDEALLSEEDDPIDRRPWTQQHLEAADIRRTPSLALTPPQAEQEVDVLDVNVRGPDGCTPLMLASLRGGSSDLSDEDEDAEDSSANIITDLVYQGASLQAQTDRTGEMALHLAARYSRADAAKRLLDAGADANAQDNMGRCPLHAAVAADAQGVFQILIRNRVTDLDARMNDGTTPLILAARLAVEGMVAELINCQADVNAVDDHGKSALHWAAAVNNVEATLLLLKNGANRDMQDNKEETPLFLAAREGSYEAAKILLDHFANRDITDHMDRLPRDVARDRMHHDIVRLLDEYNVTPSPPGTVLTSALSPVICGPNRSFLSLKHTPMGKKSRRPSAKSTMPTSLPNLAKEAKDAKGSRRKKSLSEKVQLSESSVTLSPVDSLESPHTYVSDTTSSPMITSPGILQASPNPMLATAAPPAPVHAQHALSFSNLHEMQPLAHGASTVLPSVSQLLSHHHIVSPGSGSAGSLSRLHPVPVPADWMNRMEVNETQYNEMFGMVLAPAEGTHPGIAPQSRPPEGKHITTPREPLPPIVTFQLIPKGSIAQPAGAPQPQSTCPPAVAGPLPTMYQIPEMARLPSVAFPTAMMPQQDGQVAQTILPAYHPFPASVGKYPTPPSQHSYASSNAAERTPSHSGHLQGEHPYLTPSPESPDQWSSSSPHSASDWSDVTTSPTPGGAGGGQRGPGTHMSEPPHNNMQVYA

[6] = target: Pro-neuregulin-1, membrane-bound isoform (Homo sapiens) (UniProt Q02297); assay: NRG1 binders on small-molecule microarrays, primary screen, psychiatric disease protein project, biochemical, small-molecule microarray, fluorescence 635/667 (AID 1075); details: NRG1 binding, 635 nm fluorescence, higher = more signal;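 note: score combines 667 nm spot fluorescence with signal to noise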
[7] = system: Neuregulin-1 EGF-like domain; assay: binders of neuregulin-1 EGF-like domain, primary screen, biochemical, small-molecule microarray, 635 nm fluorescence (AID 1081); details: small-molecule microarray binding, higher = more signal;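 note: binding of the protein to compounds printed on small-molecule microarray slides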
[8] = FRG1 promoter luciferase signal modulators, primary screen, FRG1 inhibition for FSHD, cell-based, C2C12 myotubes, firefly/Renilla luciferase, luminescence (AID 1084); details: higher = more signal, called active from +8 up or from −8 down
[9] = binders of probe aFST on microarray, primary screen, stem cell growth factor project, biochemical, small-molecule microarray, fluorescence 635/667 (AID 1086); details: higher = more signal;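 note: score merges 667 nm fluorescence with signal-to-noise of each printed compound spot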
[10] = binders of probe aHhip on microarray, primary screen, stem cell growth factor project, biochemical, small-molecule microarray, fluorescence 635/667 (AID 1087); details: higher = more signal;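 note: score merges spot fluorescence at 667nm with spot signal to noise ratio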
[11] = system: PRMT1 (protein arginine N-methyltransferase 1); assay: PRMT1 binders on small-molecule microarrays, primary screen, biochemical, small-molecule microarray, 635 nm fluorescence (AID 1088); details: small-molecule microarray binding, higher = more signal;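 note: binding of Prmt1 protein to compounds spotted on small-molecule microarray slides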
[12] = yeast growth modulation, basal conditions, primary screen, YJM789 clinical isolate, OD600, 24 h (AID 1089);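 note: growth of clinical yeast isolate S. cerevisiae YJM 789 seeded 1000 cells per well; test concentration not given here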; details: S. cerevisiae YJM789 growth, higher = more signal, called active from +8 up or from −8 down
[13] = fission yeast growth modulation, primary screen, strain 972, OD600, 24 h, no modulator (AID 1090);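 note: basal condition with compound alone and no growth modifier present; test concentration not given here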; details: S. pombe 972 growth, higher = more signal, called active from +8 up or from −8 down
[14] = S. cerevisiae growth modulation with rapamycin, primary screen, strain BY4716, OD600, 96 h (AID 1091); details: higher = more signal, called active from +8 up or from −8 down; note: test concentration not given here
[15] = target: Torsin-1A-interacting protein 2 (Homo sapiens) (UniProt Q8NFQ8); assay: LULL1 binders on small-molecule microarray, primary screen, cell lysate, human LULL1 lysate, 635/667 nm fluorescence (AID 1092); details: hLULL1 lysate binding, 635 nm fluorescence, higher = more signal;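 note: probe is lysate of COS7 cells overexpressing human LULL1; score merges per-feature 667 nm fluorescence with signal-to-noise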
[16] = E. coli growth modulation, two-sided OD650, primary screen, E. coli filamentation project, strain DRC41, 24 h (AID 1093); details: OD650, 24 h, higher = more signal, called active from +8 up or from −8 down;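 note: MC1000 strain lacking acrAB efflux and sulA so SOS filamentation is blocked; test concentration not given here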
[17] = small-molecule microarray binders of probe aLefty2, primary screen, biochemical, biotinylated probe, 635/667 nm fluorescence (AID 1094); details: higher = more signal;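 note: score merges spot fluorescence near 667 nm with spot signal-to-noise ratio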
[18] = system: Noggin (protein binding on small-molecule microarray); assay: Noggin binders on small-molecule microarray, primary screen, biochemical, 635/667 nm fluorescence (AID 1095); details: 635 nm fluorescence, higher = more signal;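 note: score merges 667 nm feature fluorescence with signal to noise over triplicate slides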
[19] = target: Neurogenic locus notch homolog protein 3 (Homo sapiens) (UniProt Q9UM47); assay: NOTCH3 binders on small-molecule microarray, primary screen, biochemical, 635/667 nm fluorescence (AID 1096); details: NOTCH3 binding, 635 nm fluorescence, higher = more signal
Chain of Neurogenic locus notch homolog protein 3 (Homo sapiens) (Q9UM47 whole entry, looked up): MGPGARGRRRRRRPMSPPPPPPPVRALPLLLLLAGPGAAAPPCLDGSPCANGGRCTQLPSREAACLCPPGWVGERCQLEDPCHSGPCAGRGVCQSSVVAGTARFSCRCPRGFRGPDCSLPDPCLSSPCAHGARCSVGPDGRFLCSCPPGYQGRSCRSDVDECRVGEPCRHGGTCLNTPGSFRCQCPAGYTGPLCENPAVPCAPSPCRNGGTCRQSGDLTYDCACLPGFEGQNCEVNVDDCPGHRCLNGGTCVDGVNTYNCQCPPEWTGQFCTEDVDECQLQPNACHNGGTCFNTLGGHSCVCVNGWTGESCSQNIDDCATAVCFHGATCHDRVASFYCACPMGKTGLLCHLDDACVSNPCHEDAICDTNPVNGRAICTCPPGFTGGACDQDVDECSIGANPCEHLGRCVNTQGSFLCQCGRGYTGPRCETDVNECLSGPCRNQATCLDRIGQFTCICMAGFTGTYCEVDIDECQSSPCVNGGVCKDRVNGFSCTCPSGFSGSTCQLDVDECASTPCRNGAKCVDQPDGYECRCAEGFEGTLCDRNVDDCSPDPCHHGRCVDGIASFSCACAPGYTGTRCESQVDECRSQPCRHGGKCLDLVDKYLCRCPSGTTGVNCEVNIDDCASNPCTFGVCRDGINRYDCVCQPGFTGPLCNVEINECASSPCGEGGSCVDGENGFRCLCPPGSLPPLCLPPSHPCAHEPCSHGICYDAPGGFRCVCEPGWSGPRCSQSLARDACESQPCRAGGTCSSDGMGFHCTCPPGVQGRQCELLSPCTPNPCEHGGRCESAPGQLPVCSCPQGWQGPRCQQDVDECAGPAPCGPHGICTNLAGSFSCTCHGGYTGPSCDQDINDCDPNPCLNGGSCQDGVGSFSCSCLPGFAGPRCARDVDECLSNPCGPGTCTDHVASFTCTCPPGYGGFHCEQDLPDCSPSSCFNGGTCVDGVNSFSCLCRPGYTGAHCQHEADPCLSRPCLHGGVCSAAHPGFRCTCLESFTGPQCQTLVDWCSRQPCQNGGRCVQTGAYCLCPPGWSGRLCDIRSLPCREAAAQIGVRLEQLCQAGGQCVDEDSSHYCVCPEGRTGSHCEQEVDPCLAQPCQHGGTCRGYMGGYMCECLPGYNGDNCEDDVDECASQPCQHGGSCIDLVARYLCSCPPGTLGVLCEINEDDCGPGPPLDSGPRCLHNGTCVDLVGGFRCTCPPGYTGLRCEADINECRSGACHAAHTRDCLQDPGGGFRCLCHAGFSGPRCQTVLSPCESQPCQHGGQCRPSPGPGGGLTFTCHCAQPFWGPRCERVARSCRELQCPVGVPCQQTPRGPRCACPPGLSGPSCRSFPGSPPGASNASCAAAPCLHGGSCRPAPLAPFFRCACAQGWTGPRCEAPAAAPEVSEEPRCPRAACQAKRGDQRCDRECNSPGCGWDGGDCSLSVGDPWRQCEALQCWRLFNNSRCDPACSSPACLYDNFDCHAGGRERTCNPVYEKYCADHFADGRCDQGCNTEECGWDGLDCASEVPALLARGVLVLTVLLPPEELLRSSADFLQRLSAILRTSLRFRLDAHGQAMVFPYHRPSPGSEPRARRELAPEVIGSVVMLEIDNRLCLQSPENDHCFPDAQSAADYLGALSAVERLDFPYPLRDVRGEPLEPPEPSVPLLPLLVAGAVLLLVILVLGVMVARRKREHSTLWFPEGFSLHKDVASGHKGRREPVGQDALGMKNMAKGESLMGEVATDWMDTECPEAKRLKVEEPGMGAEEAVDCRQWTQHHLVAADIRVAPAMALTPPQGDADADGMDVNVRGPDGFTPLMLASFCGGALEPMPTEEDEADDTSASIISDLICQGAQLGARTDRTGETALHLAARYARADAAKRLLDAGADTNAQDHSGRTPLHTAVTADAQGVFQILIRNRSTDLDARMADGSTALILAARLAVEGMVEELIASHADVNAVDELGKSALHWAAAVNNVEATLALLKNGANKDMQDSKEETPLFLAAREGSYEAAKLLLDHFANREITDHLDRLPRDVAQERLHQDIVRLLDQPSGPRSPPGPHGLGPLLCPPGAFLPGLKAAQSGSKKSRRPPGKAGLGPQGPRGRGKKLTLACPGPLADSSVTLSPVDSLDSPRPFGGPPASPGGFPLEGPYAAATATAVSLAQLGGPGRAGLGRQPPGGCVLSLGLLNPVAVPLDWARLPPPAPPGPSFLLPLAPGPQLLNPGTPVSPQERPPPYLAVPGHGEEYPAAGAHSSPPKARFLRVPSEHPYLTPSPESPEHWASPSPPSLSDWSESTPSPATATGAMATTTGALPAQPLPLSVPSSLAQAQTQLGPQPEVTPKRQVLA

[20] = small-molecule microarray binders of probe aEGFR, primary screen, biochemical, biotinylated probe, 635/667 nm fluorescence (AID 1097); details: higher = more signal;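 note: probe is a biotinylated anti-EGFR antibody binding compounds printed on slides; score combines fluorescence near 667 nm and signal to noise of each spot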

Row | Compound | composite z-score [1] | composite z-score [2] | composite z-score [3] | composite z-score [4] | composite z-score [5] | composite z-score [6] | composite z-score [7] | z-score [8] | composite z-score [9] | composite z-score [10] | composite z-score [11] | z-score [12] | z-score [13] | z-score [14] | composite z-score [15] | z-score [16] | composite z-score [17] | composite z-score [18] | composite z-score [19] | composite z-score [20]
1 | O=C1C2C=CC(C(O)C#Cc3ccccc3)N(Nc3ccccc3)C2C(=O)N1c1ccccc1 (stereo not given) | 0.532 | -0.17 | -0.0316 | 0.208 | 1.46 | 1.74 | 1.24 | 0.818 (inactive) | 0.246 | -0.226 | 0.398 | 0.132 (inactive) | -0.0141 (inactive) | 0.104 (inactive) | 2.95 | -0.389 (inactive) | 0.217 | -0.418 | 0.314 | -0.108
2 | O=C1O[C@H](c2ccccc2)[C@H](c2ccccc2)N2[C@H]1[C@@H](C(=O)NC[C@H](O)c1ccccc1)[C@]1(C(=O)Nc3ccc(C#CC4(O)CCCCCC4)cc31)[C@H]2c1ccc(OCCO)cc1 | 0.247 | 0.634 | 0.0589 | 0.577 | 1.19 | 1.02 | 1.24 | 1.04 (inactive) | 0.388 | 0.0024 | 1.32 | 1.93 (inactive) | -0.538 (inactive) | 4.16 (inactive) | 2.72 | 3.35 (inactive) | 0.159 | 0.423 | 0.868 | 0.0301
3 | C=CC(=O)O[C@@H](Cc1ccccc1)[C@H]1C2C=CCCC=C2CN1Cc1cccc(Cl)c1 (stereo not given in full) | 0.32 | -0.32 | -0.123 | -0.682 | -0.657 | -0.518 | -1.2 | -1.44 (inactive) | -0.254 | 0.176 | -2.25 | -0.476 (inactive) | -2.23 (inactive) | -1.47 (inactive) | -0.469 | 2.01 (inactive) | -0.192 | -0.551 | -1.53 | -0.189
4 | C[C@H]1COC(=O)[C@@H]2CCCN2C(=O)[C@@H](C)COC(=O)[C@@H]2CCCN2C1=O | -0.295 | 0.491 | -0.163 | 0.0646 | 0.415 | -0.567 | -0.436 | -3.16 (inactive) | -0.041 | -0.134 | -0.8 | -0.173 (inactive) | -0.649 (inactive) | -1.65 (inactive) | -0.863 | 0.493 (inactive) | -0.175 | 0.381 | -0.493 | -0.071
5 | CCOC(=O)C[C@H]1[C@H](OC(=O)Cc2ccc3c(c2)OCO3)[C@@H](NC(=O)CC(C)C)c2cc(OCCCO)ccc2N1C(=O)c1ccccc1 | -0.0798 | 0.128 | 0.0021 | 0.782 | 0.797 | -0.0284 | 0.855 | -1.2 (inactive) | 0.0004 | -0.0994 | 0.53 | -0.211 (inactive) | -1.36 (inactive) | -0.66 (inactive) | 0.836 | 1.6 (inactive) | -0.0127 | 0.542 | 0.417 | 0.0253
6 | CC(C)[Si]1(C(C)C)O[C@@H](c2ccccc2)c2cc(C3CC3)nc(-c3ccc(Oc4ccccc4)cc3)c21 | 0.0382 | 0.0357 | -0.119 | -0.772 | -0.304 | -0.46 | -0.985 | -0.895 (inactive) | -0.148 | -0.0074 | -0.63 | 0.995 (inactive) | -0.808 (inactive) | 1.21 (inactive) | 0.369 | 1.94 (inactive) | -0.142 | -0.101 | -1.22 | -0.169
7 | C=C(CCCC)/C(=C/C[C@H](OC(=O)c1ccncc1)c1cccc(OCCO)c1)c1cc(C(=O)OC)ccc1OC | -0.195 | 0.422 | 0.0346 | 1.05 | -0.0883 | 0.0742 | 0.952 | 5.01 (inactive) | 0.104 | 0.0854 | 1.4 | 0.15 (inactive) | -0.323 (inactive) | 2.82 (inactive) | 1.23 | 1.94 (inactive) | -0.174 | 1.08 | 0.966 | -0.112
8 | C=CCC(OC(C)=O)[C@@H]1[C@@H](N(Cc2cccc3ccccc23)C(=O)Cc2ccc(F)cc2)c2cc(OCCCO)ccc2N1C(=O)Cc1ccc2ccccc2c1 (stereo not given in full) | -0.154 | 0.154 | -0.0503 | -0.169 | -0.241 | -0.58 | -0.607 | -1.32 (inactive) | -0.299 | -0.167 | 0.204 | -0.167 (inactive) | 1.1 (inactive) | -0.276 (inactive) | 0.594 | 0.348 (inactive) | -0.0197 | -0.594 | -0.0809 | -0.121
9 | CN1C(=O)C2C=CC(C(O)C3CC=CCC3)N(Nc3ccccc3)C2C1=O (stereo not given) | 0.0125 | 1.54 | 0.0631 | 0.752 | 1.62 | 1.85 | 1.29 | 0.294 (inactive) | 0.733 | 0.382 | 1.47 | 0.373 (inactive) | 0.772 (inactive) | 0.726 (inactive) | 3.32 | -0.623 (inactive) | 0.344 | 0.584 | 1.06 | 0.112
10 | CC(C)[C@H]1NC(=O)[C@@]23C(=O)N[C@@H](Cc4ccccc4)C2[C@H](C)[C@@]2(C)O[C@H]2C3/C=C/C/C=C\CNC(=O)[C@H](C)NC1=O (stereo not given in full) | 0.11 | -0.663 | -0.164 | 0.51 | -1.59 | -0.967 | 0.754 | 0.194 (inactive) | -0.367 | -0.399 | -1.24 | 0.782 (inactive) | 0.469 (inactive) | 0.41 (inactive) | -0.62 | -0.823 (inactive) | -0.287 | -0.632 | -0.517 | -0.255
